In ChEMBL document CHEMBL4513216, “Probing the Open Global Health Chemical Diversity Library for Multistage-Active Starting Points for Next-Generation Antimalarials” (ACS Infect Dis, 2020):
Screen size: about 69,000 compounds; about 8,600 (12%) showed an effect of 50% or more. The sample as a whole holds a higher share of strong results than the screen did.

The compounds below were run on Plasmodium berghei (assay: Screen against P. berghei liver stage (PbLuc), transformed with Luciferase, at 10uM). Details: tested at 10 uM.
Format: functional, HepG2

| Structure (SMILES) | INHIBITION [%] |
| --- | --- |
| Cc1cnccc1-c1cnn(CCNC(=O)c2ccncc2)c1C1CC1 | 48 |
| Cn1cnc2cc(NC(=O)c3n[nH]c4c3CCC4)ccc21 | -136 |
| CCN(CC)c1ccc2ccc(C(=O)O)cn12 | 39.3 |
| Cc1nc(C)n(CC2CN(CCOc3ccc(C#N)cc3)CCO2)n1 (configuration not stated) | 42 |
| CC(C)n1cnnc1CN(C)C(=O)c1ccccc1-n1cncn1 | 31.7 |
| CCc1nc(Cn2c(=O)n(CC)c3ccccc32)no1 | 57.3 |
| CC(=O)N[C@@H]1CN(Cc2ccc(F)cc2F)C[C@H]1c1ccc(C)o1 | -14.1 |
| O=S(=O)(c1cccnc1)N1CCN(CCn2ccnc2)CC1 | -0.113 |
| CN1CCCC(c2cncc(-c3cccc(C(F)(F)F)c3)n2)C1 (configuration not stated) | 66.6 |
| COc1ccc(OC2CCN(C(=O)c3ccc(C)[nH]c3=O)CC2)cc1 | 29.85 |
| O=C1N(Cc2ccc(F)c(F)c2)CCCC12CCN(C1CCCCC1)C2 (configuration not stated) | 81.7 |
| Cc1cnn(CC2CCCN2c2ccc(C#N)cn2)c1 (configuration not stated) | -16 |
| CSc1nccc(N2C[C@@H](CN3CCCCC3)[C@@H](CO)C2)n1 | 55.7 |
| CCc1c(C)nc2cc(C3CCN(Cc4cccnc4)C3)nn2c1O (configuration not stated) | -33.4 |
| O=C(Nc1nccs1)NC1CCN(Cc2ccccn2)CC1 | 17.4 |
| CC(NC(=O)NCCCN1CCCC1)c1nncn1C (configuration not stated) | 0.914 |
| COCCN(Cc1cnn(C)c1)C(=O)C1CCC(=O)N(C2CCCC2)C1 (configuration not stated) | 20.3 |
| COc1cccc(Nc2nc(N3CCCC3)nc3c2CNCC3)c1 | 42.5 |
| Cc1cccc(-c2nnn3c2COC(CNCc2nccs2)C3)c1 (configuration not stated) | -10.2 |
| CCS(=O)(=O)NCc1nc(C)cc(N2CCCCC2)n1 | 75.2 |
| O=C1CCC(C(=O)Nc2cnn(-c3ccccc3Br)c2)N1 (configuration not stated) | 47 |
| CN(C)CCN1CC[C@@H]2[C@@H]1CCN2C(=O)c1cccc(Cl)c1 | 40.4 |
| O=c1[nH]ncn1-c1cccc(C(F)(F)F)c1 | 42.1 |

| Structure (SMILES) | INHIBITION [%] |
| --- | --- |
| Cc1oc(-c2ccccc2)nc1CN1CCC(c2ccnn2C)CC1 | 69.7 |
| Cc1ccc(CN2CCC3(CC2)COCCN3S(C)(=O)=O)o1 | 11.6 |
| CC(=O)c1cnc(NCCCN2CCOCC2)nc1C | -4.96 |
| Cc1nc(CN2C(=O)C[C@H]3[C@H]2CCN3C2CCOC2)cs1 (some centres not stated) | -43.1 |
| CC(C)N1CCCn2c(nc(CNC(=O)c3nccn3C)cc2=O)C1 | 71.6 |
| CCc1nc(C)c(C(=O)NCCNc2ncnc3sccc23)s1 | 93.3 |
| CC(=O)N(Cc1noc(C)n1)C1CCN(CC(=O)N(C)C2CC2)C1 (configuration not stated) | 7.3 |
| CC(C)c1cc(NC(=O)CN2CCNC(=O)C2)on1 | 20.6 |
| CN(C)S(=O)(=O)NC(=O)CC(c1ccccc1)C(F)(F)F (configuration not stated) | 62.8 |
| O=C(NCc1ccnc(OCC(F)(F)F)c1)NCC1COCCO1 (configuration not stated) | 4.12 |
| O=C1CCCN1Cc1ncn2c1CN(C(=O)NC1CCCC1)CCC2 | -56.2 |
| CN(CCc1cccc2ccccc12)Cc1nc(N)nc(N(C)C)n1 | 90.3 |
| Cc1ccc(CN2CCOC3(CCN(C(=O)N4CCCC4)CC3)C2)cc1 | 15.7 |
| CC(c1cccnc1)N1CCN(CCO)CC1 (configuration not stated) | 60 |
| O=C(CSCCN1CCOCC1)N1CCc2ccccc2C1 | 76 |
| COC(=O)CCNC(=O)c1ccc(OCc2ccccc2)nc1 | -8.91 |
| Cc1noc(C2CCN(Cn3cc(Br)cn3)CC2)n1 | -47 |
| CN1CC(=O)N(c2ccccc2)CC12CCN(CCO)C2 (configuration not stated) | 41.3 |
| CN(C)c1nc2c(c(N3CCC4(CCCNC4=O)C3)n1)CCCC2 (configuration not stated) | 42.2 |
| COc1cc(CN(C)Cc2cccnc2)c(SC)cc1OC | 54.7 |
| O=S(=O)(NCc1ccc(S(=O)(=O)N2CCCC2)s1)c1cc(Cl)ccc1Cl | 3.48 |
| CCN(CC(C)C#N)C(=O)CNc1ccc(F)c(C)c1 (configuration not stated) | -48.4 |
| COCC(=O)N1CCC2(CC1)CC(COC)N(Cc1ccccn1)C2 (configuration not stated) | 26.7 |

| Structure (SMILES) | INHIBITION [%] |
| --- | --- |
| Cc1cc(C(=O)NCc2ccccc2CN(C)Cc2ccco2)on1 | 77.2 |
| O=C1CCCN1CCCNCc1cc(O)c2cccc(F)c2n1 | -15.8 |
| Cc1cnn(CCNCC(=O)Nc2ccc(Br)cn2)c1 | -37.7 |
| CNC(=O)C1Cn2ccnc2C2(CCN(Cc3c(C)noc3C)CC2)O1 (configuration not stated) | 3.11 |
| C[C@@H]1CN(C2(C(=O)N3CCCCCC3)Cc3ccccc3C2)C[C@H](C)O1 | -0.182 |
| O=C(O)C1CCCN1c1nc(-c2ccc(Cl)cc2)cc(C(F)(F)F)n1 (configuration not stated) | 26.7 |
| CN(C)C(=O)Cn1cc(C(=O)N2CCCc3cccc(F)c32)nn1 | 28.6 |
| CNc1cc2c(nn1)CCN(C(=O)c1cc(C)n(C3CC3)c1C)C2 | 79.1 |
| CC(C)CSCCN1CCCN(S(C)(=O)=O)CC1 | 75.6 |
| COCc1cccc(NCc2cccnc2)c1 | 36.5 |
| Cc1noc(C)c1C(=O)N1C[C@@H]2C[C@@H](c3ccncn3)O[C@@H]2C1 | -10.9 |
| COCCNC(=O)c1nnn(Cc2ccccc2)c1OC | 19.3 |
| CSc1ncc(C(=O)N2CCC(O)(CN3CCOCC3)C(C)(C)C2)cn1 (configuration not stated) | 40.6 |
| CN(C)C(=O)c1ccccc1NC(=O)N[C@@H]1c2ccccc2C[C@@H]1O | 48.9 |
| Cc1cccc2ncn(C(C)Cn3cccn3)c(=O)c12 (configuration not stated) | 31.7 |
| O=C(c1cc(C2CC2)on1)N1C[C@H]2CC[C@](O)(c3ccc(F)cc3)[C@H]2C1 | 1.75 |
| COc1ccc(-n2ccc(C(=O)NCCN3CCCCC3)n2)cc1 | 40.2 |
| Cc1noc(-c2cccnc2N2CCN(c3cnn(C)c3)CC2)n1 | -26.8 |
| Cc1noc(Cl)c1CC(=O)N1CCC(Nc2cccnn2)CC1 | 18.04 |
| Cc1ccc(N2CCCC3(COCCN(c4nccs4)C3)C2)nn1 (configuration not stated) | -8.19 |
| CCN(CC)C1CCN(C(=O)NCc2cccc(NC(C)=O)c2)C1 (configuration not stated) | -4.15 |
| N#CCCN(Cc1ccco1)C(=O)CN1CCCC1c1cccs1 (configuration not stated) | 29.4 |
| Cn1c(C(=O)N2CCC(C(N)=O)C2)c(Cl)c2ccccc21 (configuration not stated) | -20.5 |

| Structure (SMILES) | INHIBITION [%] |
| --- | --- |
| Cc1noc(C)c1C(=O)N1CCCN(Cc2nccn2C(C)C)CC1 | 4.1 |
| COCCn1cncc1CN1CCCC(C(=O)Cc2ccccc2)C1 (configuration not stated) | 20.5 |
| CCC(C)N(Cc1sccc1C)C(=O)c1cnc[nH]1 (configuration not stated) | 9.41 |
| Cc1cnn(CC2CN(CC(=O)NCc3ccc(C)s3)CCO2)c1 (configuration not stated) | 19.4 |
| O=C(C1CCC2(CCN(c3nncs3)CC2)CO1)N1CCCC1 (configuration not stated) | 57.1 |
| O=C(O)c1cnc(N2CC[C@H](N3CCOCC3)[C@H](CCCO)C2)c(Cl)c1 | 14 |
| CN(C)c1ccc(CN2CCC(C(O)Cc3ccccc3)CC2)cn1 (configuration not stated) | -42.8 |
| Cc1nc(Nc2nccs2)cc(C2CN(C(C)C)C2)n1 | -17.9 |
| CS(=O)(=O)NC[C@]12COC[C@H]1CN(CCc1ccccc1)C2 | 65.1 |
| CC(C)c1nnc2n1CC(CNCc1nc3ccccc3o1)CC2 (configuration not stated) | 13 |
| COC(=O)c1ccc2c(-c3ccnc(N[C@@H](C)CO)n3)c[nH]c2c1 | 18.9 |
| COCCN1CC[C@H](OC)[C@@H]1Cc1ccccc1 | 10 |
| O=C(c1ccc(C2CCNC2)cc1)N1CCC(N2CCC(O)CC2)CC1 (configuration not stated) | -8 |
| CCc1cc(N2CCC(NCCSc3nnnn3C)CC2)nc(C)n1 | 61.8 |
| CCCn1c(C)c(CC(=O)NC(C)CO)c2c1CC(C)(C)CC2=O (configuration not stated) | 18.6 |
| Cc1ccnn1CCC(=O)N1C[C@@H](O)[C@H](Oc2cccc(F)c2)C1 | 9.93 |
| CCOCc1ncn2c1CN(S(=O)(=O)c1ccc(C)cc1)CC2 | -51.9 |
| CN(C)C(=O)N1CCC2(CC1)NC(=O)c1ccccc12 | -13.9 |
| O=C1CCC2(CCC(NC(=O)NCc3cccnc3)CC2)N1 (configuration not stated) | 35.8 |
| Cc1ccc(CN2CCCC3(CCN(Cc4ccoc4)CC3)C2)cc1 | 82.8 |
| CN1CCOC(CNCCCOc2ccc(C#N)cc2)C1 (configuration not stated) | -89.9 |
| COc1cc(N2CCC3(CCN(Cc4cccnc4)C3=O)C2)ncn1 (configuration not stated) | 91 |
| CCn1nnc2c1C(COC)CN(Cc1ccsc1)C2 (configuration not stated) | 21 |

| Structure (SMILES) | INHIBITION [%] |
| --- | --- |
| CC(C)(C)n1cc(NCc2cscn2)cn1 | 29.4 |
| CNC(=O)Cn1ccc2ccc(NC(=O)NC(C)C(C)C)cc21 (configuration not stated) | 15.5 |
| O=C(O)[C@@H]1CN(Cc2cnc(C3CCCCC3)nc2)C[C@H]1C1CC1 | 29.6 |
| Cc1ccc(O[C@@H]2C[C@H]3CN(Cc4nccn4C)CCN3C2)cc1 | -15.7 |
| Cc1n[nH]c(-c2ccc(NC(=O)C(C)(C)N3CCN(C)CC3)cc2)n1 | -25.6 |
| Cn1ccnc1COc1ccc(CN2CCC(C(N)=O)CC2)cc1 | -14.7 |
| CSCCC(=O)N1CCCC1c1ccsc1 (configuration not stated) | 1.81 |
| CC(C#N)NS(=O)(=O)c1cccc(C(C)C)c1 (configuration not stated) | 22.3 |
| CC(C)c1nc(CN(C)Cc2ccc(F)cc2)cs1 | 20.4 |
| O=C(N[C@@H]1CN[C@@H]2CCCO[C@@H]21)c1cscn1 | 11.4 |
| CC(C)c1nnc2n1CCN(C(=O)CN(C)Cc1ccccc1)C2 | 12.7 |
| CN(CCN1CCN(c2ccccc2)CC1)C(=O)Nc1ccccn1 | 45.4 |
| COCC(C)(O)CNC(=O)c1cc(-c2cc(OC)ccc2OC)nn1C (configuration not stated) | -43.5 |
| Cc1ccc(OCC(O)CN(C)CC(=O)NC(C)C)c(C)c1 (configuration not stated) | 33 |
| c1cc(-c2ccc3c(c2)CCC32CCNCC2)ccn1 | 57.1 |
| COc1ccc(CN(Cc2nc(C)no2)C2CCCCC2)cc1OC | 14.4 |
| CC1CCN(C(=O)NCC(=O)N(C)CC(F)(F)F)C1 (configuration not stated) | 18.6 |
| CNC(=O)c1nc2c(s1)CCN(C(=O)Cc1ccc(OC)cc1)CC2 | 14.2 |
| O=C(NC1CCN(c2ccccc2Br)C1)c1c[nH]nn1 (configuration not stated) | 34.2 |
| CCOc1ccnc(N2CCN(C(=O)c3ccc(C#N)cc3)CC2)n1 | 36.1 |
